The whole screen tested about 69,000 compounds, of which about 8,600 (12%) showed an effect of 50% or more. The list comes from a sample in which strong results are over-represented; it also holds similar structures and randomly drawn compounds.
Tested on: Plasmodium berghei
Experiment: Screen against P. berghei liver stage (PbLuc), transformed with Luciferase, at 10uM
Type: functional, HepG2
Conditions: tested at 10 uM

Row | SMILES | INHIBITION [%]
1 | O=C1CCC2(CCOC2)CN1Cc1nc2ccc(Cl)cc2[nH]1 (stereo unspecified) | 27.9
2 | Cc1noc(C)c1CN(C)CC(=O)N1CCc2sccc2C1 | 14.4
3 | CC(C)(C)NC[C@@H]1CCC[C@@H]2CN(Cc3csnn3)C[C@@H]21 | -39.2
4 | c1csc(CN2CC3(CCN(Cc4ccsc4)C3)C2)n1 | 0.542
5 | c1ccc(CN2Cc3[nH]nc(COc4cccnc4)c3C2)nc1 | 25.8
6 | Cc1nc(N(C)C)ncc1C(=O)NCCCn1nccc1C1CC1 | 27.5
7 | CN(CC(=O)NS(=O)(=O)c1ccc(F)cc1)Cc1ccccc1 | 50
8 | CCc1c(O)nc(SCC(=O)N(CC)CC)n(C(C)CC)c1=O (stereo unspecified) | 29
9 | CC1CCC(NC(=O)c2nn(C)cc2Br)CC1 (stereo unspecified) | 65.2
10 | Cc1nn(C)c2nc3c(c(C(=O)/N=c4\[nH]nc(C(C)C)s4)c12)CCC3 | 7.83
11 | CN(C)C(=O)C1CCN(C2CCN(CC3CC3)CC2)CC1 | 37.5
12 | O=C(C1CCCC1)N1CCCC2(CCN(c3cnccn3)CC2)C1 | -9.74
13 | Cc1nc(CN2CCC(N3CCN(C)C3=O)CC2)no1 | 11.2
14 | NC(=O)CNC(c1ccccc1)c1ccccc1 | 6.67
15 | c1cc2cc[nH]c2c(CC2CN(Cc3cncs3)C2)n1 | -0.232
16 | CCCC(=O)N(C)C(c1cccc(F)c1)c1ccccn1 (stereo unspecified) | 13.6
17 | O=c1[nH]nc2nc(N3CCCC3)ccn12 | 19.8
18 | CN(CCc1nc(-c2cccc(Cl)c2)no1)CCn1cccn1 | 12.6
19 | Cc1cnn(C2CN(Cc3noc(-c4ccccc4)n3)C2)c1 | 8.77
20 | CCn1ncc(Nc2[nH]cnc3nc(C)nc2-3)c1C | 9
21 | CNC(=O)N1CCc2nc(C(=O)NCc3cccc(OC)c3)sc2CC1 | 70.7
22 | COc1ccccc1C(C)Nc1ncc(C(N)=O)cc1Cl (stereo unspecified) | -7.25
23 | O=C([C@@H]1CCCO1)N1CCn2c(Cn3cccn3)cnc2C1 | 28.7
24 | Cn1c(=O)[nH]c(=O)c2c1nc1n2CC(c2ccc(Br)cc2)O1 (stereo unspecified) | 1.985
25 | COc1ccc(C[C@H]2CN(c3nnc(C)s3)CC[C@H]2OC)cc1 | 61.9
26 | Cn1cc(C[C@H]2[C@H](O)CCN2Cc2ccncc2)cn1 | 46.2

Row | SMILES | INHIBITION [%]
27 | CN(C)C(=O)c1ccc2ccc(N3CCN(CC4CC4)CC3)n2c1 | 38.3
28 | Nc1nc(N2CCCCCC2)ncc1C(=O)NCc1ccc(F)c(Cl)c1 | 43.8
29 | CNC(=O)[C@@]12CCC3(CCN(S(C)(=O)=O)CC3)[C@@H]1CN(C(C)=O)C2 | 40.1
30 | Cc1cc(CN2CC[C@H]3[C@H]2CCN3CC(=O)N(C)C)oc1C | 38.3
31 | CS(=O)(=O)N1CCC(NC(=O)COc2ccc(Br)cc2Cl)CC1 | 45.1
32 | COc1cccc(CN2CCCC2c2cncc(Nc3nncs3)n2)c1 (stereo unspecified) | -29.9
33 | O=C(O)c1ccnc(-c2ccnc(N3CCCCCC3)n2)c1 | 4.41
34 | O=C(CCCc1ccccn1)Nc1cccc(N2CCCNC2=O)c1 | 11.2
35 | NC(=O)NCC(=O)N1CCCC(c2nccn2CC2CCC2)C1 (stereo unspecified) | 17.5
36 | Cc1noc(C)c1C1CCCN1C(=O)CN1CC2(CCNCC2)OC1=O (stereo unspecified) | 36.8
37 | Cc1nc(COC[C@]23COC[C@H]2CN(Cc2ccoc2)C3)cs1 | -14
38 | COc1ccc(C2CCCN2C(=O)NCCn2ccnc2)cc1 (stereo unspecified) | 21.425
39 | Cc1cccc(C2(CNC(=O)c3ccnc(N(C)C)c3)CCOCC2)c1 | 13.5
40 | COc1ccc(F)c(CN2CCCC(O)(CNCc3ncc[nH]3)C2=O)c1 (stereo unspecified) | 33.2
41 | CN(Cc1cccc(F)c1)C(=O)CN1CCOC(Cn2cncn2)C1 (stereo unspecified) | 37.9
42 | CCOc1ccc(Cl)c(C(=O)N2CCN(CC(O)CC)CC2)n1 (stereo unspecified) | 14.1
43 | Cc1ccc(-c2cc(C(=O)NCCN3CCCS3(=O)=O)[nH]n2)cc1 | -8.15
44 | CCc1cnc(NCCCOC2CCCC2)nc1 | -27
45 | COC(=O)c1ncccc1N1CCCCC1 | 89.1
46 | CCN1CCC2(CC1)CN(C(=O)c1cccnc1)c1ccc(Cl)cc12 | 60.2
47 | CCC(C)Oc1ccc(CNCCNS(C)(=O)=O)cc1Cl (stereo unspecified) | 60.2
48 | Cc1nc(C2CCCNC2)cc(N(C)CCc2ccccc2)n1 (stereo unspecified) | -16.5
49 | Cc1csc2ncnc(N3CCC(Cn4cc(C(C)(C)N)nn4)CC3)c12 | 84.2
50 | Fc1ccc(C(NCc2nnc(-c3ccco3)o2)C2CCC2)cc1 (stereo unspecified) | 82.3
51 | Cc1occc(=O)c1OCc1noc(C(=O)NC(C)C)n1 | 42.8
52 | COc1ncc(C2(O)CCN(Cc3cccc(F)c3F)CC2)c(OC)n1 | 44.1

Row | SMILES | INHIBITION [%]
53 | Cn1cc(-c2cc(C(=O)N3CCOCC3)c3ccc(F)cc3n2)cn1 | -27.5
54 | c1ccc(-c2cc(CNCCCC3CCOC3)c3nnnn3c2)cc1 (stereo unspecified) | 74.9
55 | Cc1nc(CN2CCN(C(=O)c3sccc3C3CC3)CC2)oc1C | 1.75
56 | CC(C)C(c1cccnc1)N(C)C(=O)Cc1ccc(O)cc1 (stereo unspecified) | -30
57 | CNC(=O)c1cccnc1N1CCC(Oc2ccc(F)cc2)CC1 | 93.6
58 | COCC[C@]1(O)CCN(C(=O)C2CCN(C3CCCC3)CC2)C[C@H]1C | 9.63
59 | O=C1NC(C(=O)NCc2cccnc2Oc2ccccc2F)CO1 (stereo unspecified) | -12.1
60 | CC(C)(C)NC(=O)Cn1nc(C2CC2)cc(C(F)(F)F)c1=O | 28.7
61 | CCc1ccc(C(=O)N2CCCC(CNS(C)(=O)=O)C2)o1 (stereo unspecified) | -26.6
62 | Cn1cnc2c1CCN(Cc1cccc(C(=O)N3CCCCC3)c1)C2 | -40.01
63 | CC(C)Cc1cc(CNC(=O)c2ccccc2C2CCNC2)no1 (stereo unspecified) | 68.4
64 | CCOCc1cccc(NC(=O)C2COCCO2)c1 (stereo unspecified) | 59.3
65 | O=C(O)Cn1nc(-c2ccccc2F)ccc1=O | 26.4
66 | Cc1cnc(N2CCC3(CCCCN3C)C2)nc1 (stereo unspecified) | -38.1
67 | O=C(CSc1nccc(-c2ccc3c(c2)OCO3)n1)N1CCOCC1 | -47.8
68 | CCc1nc(CN2CCCC(NCc3nc(C)c(C)o3)C2)no1 (stereo unspecified) | -2.19
69 | Cn1cnnc1C1CCCN(C(=O)NCc2ccccc2)C1 (stereo unspecified) | -33.7
70 | CCc1c(O)nc(SCC(=O)Nc2ccccc2)n(C(C)CC)c1=O (stereo unspecified) | 56.1
71 | COC(=O)c1ccc(N2CCN(C(=O)c3ccn(C)c(=O)c3)CC2)cc1 | 54.5
72 | Cc1noc(C)c1CN1Cc2cnn(C)c2C(COCC2CC2)C1 (stereo unspecified) | 54.4
73 | Cc1ccc(CN2CC[C@@H]3[C@H]2CCC(=O)N3Cc2ccncc2)s1 | 68.4
74 | CN(Cc1cccc(C(N)=O)c1)Cc1nc2c(cnn2C)c(=O)[nH]1 | -29.7
75 | Cn1ccc(C(=O)N2CCC(Cc3cccc4ncccc34)CC2)n1 | 42.6
76 | Cn1c(CCC(=O)N2CCCC3(CNC(=O)O3)C2)nc2cccnc21 (stereo unspecified) | 22.5
